# Laboratory results from PubChem BioAssay.
# Activity calls are given as the source filed them.
# Tested on: PRMT1 (protein arginine N-methyltransferase 1)
# Assay: PRMT1 binders on small-molecule microarrays, primary screen, biochemical, small-molecule microarray, 635 nm fluorescence (AID 1088);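 further: binding of Prmt1 protein to compounds spotted on small-molecule microarray slides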
# Settings: small-molecule microarray binding, higher = more signal
row,SMILES,composite z-score
1,C=CC[C@]1(C(N)=O)N=C(c2ccc(OCCCO)cc2)O[C@H]1c1ccccc1CN=[N+]=[N-],1.1
2,C[N+](C)(C)CCCCNC(=O)[C@@H]1C[C@@H]2C(=O)N3CCC[C@H]3C(=O)N2[C@@H]1c1cccc(OCCO)c1,0.869
3,O=C1O[C@H](c2ccccc2)[C@H](c2ccccc2)N2[C@H]1[C@@H](C(=O)Nc1nc3ccccc3s1)[C@]1(C(=O)Nc3ccc(C#CC4(O)CCCCCC4)cc31)[C@H]2c1ccc(O)cc1,1.54
4,COc1ccc(C(O)C2C=CC3C(=O)N(C)C(=O)C3N2N2CCCCC2)cc1OCc1ccccc1 (stereo not drawn),0.922
5,CC1=C([C@H](O)CCc2ccccc2)[C@H](CO)[C@@H]2C(=O)N(Cc3ccccc3)C(=O)[C@@H]2C1,-0.262
6,C=C[C@H](OC)[C@@H](OC(=O)Nc1ccc(SC)cc1)c1ccc(OC)c(O)c1,0.0672
7,CC(C)(C)OC(=O)CC[C@@]1(C(=O)NCc2ccccc2)N=C(c2ccc(OCCCO)cc2)O[C@@H]1c1ccccc1,1.55
8,O=C1c2ccccc2[C@](Cc2ccccc2I)(C(=O)NCC(F)(F)F)[C@H](c2ccc(CO)cc2)N1Cc1ccccc1C(F)(F)F,1.34
9,C=CCC(OC(C)=O)[C@@H]1[C@@H](N(Cc2cccc3ccccc23)C(=O)Cc2ccc(F)cc2)c2cc(OCCCO)ccc2N1C(=O)Cc1ccc2ccccc2c1 (stereo partly drawn),0.204
10,C=CCN1C(=O)[C@@]2(Cc3ccccc3)N=C(c3ccc(OCCCO)cc3)O[C@H]2c2ccccc21,1.36
11,Cc1ccc(N2C(=O)c3ccccc3[C@@H](C(=O)NCc3ccccc3)[C@@H]2c2ccc(CO)cc2)nc1,-0.363
12,CO[C@H]1COC(=O)[C@H](C)COC(=O)[C@H](Cc2ccccc2)NC(=O)CC=C[C@H]1C,-0.0111
13,CN(C)CCCC[C@@H]1NC(=O)[C@@H]2C[C@H](C(=O)NCCCCCNC(=O)CS)[C@H](c3ccc(O)cc3)N2C1=O,1.42
14,O=C1O[C@H](c2ccccc2)[C@H](c2ccccc2)N2[C@H]1[C@@H](C(=O)NC[C@H](O)c1ccccc1)[C@]1(C(=O)Nc3ccc(C#CC4=CCCCC4)cc31)[C@H]2c1ccc(OCCO)cc1,1.55

# Tested on: not listed separately
# Assay: yeast growth modulation, basal conditions, primary screen, YJM789 clinical isolate, OD600, 24 h (AID 1089);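 further: growth of clinical yeast isolate S. cerevisiae YJM 789 seeded 1000 cells per well; test concentration not given here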
# Settings: S. cerevisiae YJM789 growth, higher = more signal, called active from +8 up or from −8 down
row,SMILES,z-score
1,CCOC(=O)C[C@H]1[C@H](OC(=O)Cc2ccc3c(c2)OCO3)[C@@H](NC(=O)c2ccc3ccccc3c2)c2cc(OCCCO)ccc2N1C(=O)Cc1ccc(OC)cc1,-2.93 (inactive)
2,O=C(NCc1ccccc1)c1ccc(Br)cc1[N+](=O)[O-],-1.19 (inactive)
3,CC(C)(C)OC(=O)CC[C@]1(C(=O)N2CCCCC2)N=C(c2ccc(OCCCO)cc2)O[C@H]1c1ccccc1,-4.57 (inactive)
4,C=CCNC(=O)[C@@H]1[C@H]2C(=O)O[C@H](c3ccccc3)[C@H](c3ccccc3)N2[C@H](c2ccc(OCCO)cc2)[C@@]12C(=O)N(C(=O)OCCOC)c1ccc(C#CC3(O)CCCCCC3)cc12,-1.05 (inactive)
5,CCCC=C(CCC)[C@@H](NS(=O)(=O)c1ccc(C(F)(F)F)cc1)c1ccc(-c2ccccc2)cc1,0.251 (inactive)
6,NC(=O)NCC#Cc1ccc2c(c1)[C@]1(C(=O)N2)[C@H](C(=O)N2CCCCCCC2)[C@H]2C(=O)O[C@H](c3ccccc3)[C@H](c3ccccc3)N2[C@@H]1c1ccccc1OCCO,0.305 (inactive)
7,C=C[C@H](OC)[C@@H](OC(=O)Nc1ccc(SC)cc1)c1ccc(O)c(F)c1,-1.83 (inactive)
8,CO[C@H]1COC(=O)CC=C[C@H](C)COC(=O)[C@@H](OCc2ccccc2)C=C[C@@H]1C,0.0706 (inactive)
9,CC(C)C[C@@H]1NC(=O)[C@H]2C[C@@H](C(=O)NCCCCCC[N+](C)(C)C)[C@@H](c3ccc(O)cc3)N2C1=O,0.248 (inactive)
10,CO[C@H]1COC(=O)[C@@H](C)NC(=O)CC=C[C@@H](C)[C@H](OC)COC(=O)CC=C[C@@H]1C,-1.66 (inactive)
11,C=CC[C@@]12N=C(c3ccc(OCCCO)cc3)O[C@@H]1c1ccccc1CN(Cc1ccccc1)C2=O,-0.127 (inactive)
12,COc1ccc([Si](C)(C)[C@@H]2[C@@H](CC(=O)N(CCO)Cc3ccccc3)O[C@]3(C(=O)N(Cc4cccc(N5CCC5=O)c4)c4ccccc43)[C@H]2C)cc1,-1.16 (inactive)
13,CN(C)CCCC[C@@H]1NC(=O)[C@@H]2C[C@H](C(=O)O)[C@H](c3ccc(O)cc3)N2C1=O,-0.937 (inactive)
14,CCOC(=O)C1=CCC(c2cccc3ccccc23)N(S(=O)(=O)c2ccc(C)cc2)C1 (stereo not drawn),-0.109 (inactive)
